The campaign covered roughly 52,000 compounds. About 4,300 (8.3%) were called active. Cut-off read from the data, not from the text of the source: active = survival mostly below about 52% (no sharp cut-off); inactive = mostly above about 56%. The sample as a whole holds a higher share of actives than the screen did.

From PubChem BioAssay AID463173 (ICCB-Longwood Screening Facility, Harvard Medical School, 2010) come the findings set out here.

This assay deals with DeltatarO mutant. Nature of the assay: S. aureus survival, RN4220 and DeltatarO strains – OD600, teichoic acid synthesis inhibitors, primary screen (AID 463173). To be noted: S. aureus RN4220 wild type/DeltatarO growth, OD600, 18 h, stronger effect = lower value, screened at 18.75 µg/mL (by protocol).
With `CCOc1cc(-c2nc(-c3ccc(-c4ccc(C)cc4)nc3OC)no2)cc(OCC)c1OCC`, the survival was 69% (active).

As to `CC(C)(C)c1ccc(-c2nc3cc(NC(=O)c4cc5ccccc5o4)ccc3o2)cc1`, the survival is 71% (inactive).

With `O=C(CN1CCCC1)N1c2ccccc2Sc2ccccc21`, the survival is 88% (inactive).

For the molecule `CCN(c1ccccc1)S(=O)(=O)c1cc(C(=O)Nc2ccc(Br)cc2)ccc1F`, the survival was 6% (active).

As to `Cc1ccc(-c2nnn3c2nc(NCCc2ccc(Cl)cc2)c2ccccc23)cc1`, the survival was 82% (inactive).

For `Cc1c(NC(=O)c2cc(-c3ccc(Cl)cc3)on2)c(=O)n(-c2ccccc2)n1C`, the survival is 121% (inactive).

As to `COc1ccccc1CNC(=O)c1ccc2c(c1)N(Cc1cccc(C)c1)C(=O)c1ccccc1S2(=O)=O`, the survival is 87% (inactive).

With `COc1ccc2oc(-c3ccc(C)c(NC(=O)c4ccc(-c5ccccc5[N+](=O)[O-])o4)c3)nc2c1`, the survival is 42% (active).

For `COc1ccc(NC(=O)C2CCCN(C(=O)c3cnn(-c4ccccc4)c3-n3cccc3)C2)cc1` (stereo not drawn), the survival was 70% (inactive).

Regarding `Cc1ccc(Sc2c(C)nn(C(=O)c3ccc(Br)cc3)c2C)cc1`, the survival was 16% (active).

As to `CCOC(=O)/C(C#N)=C/c1ccc(-c2ccc(Br)cc2)o1`, the survival is 81% (inactive).

For the molecule `CCOc1ccc(N(C(=O)c2ccccc2F)S(=O)(=O)c2ccc3c(c2)n(C)c(=O)n3C)cc1`, the survival was 47% (inactive).

As for `COc1ccc(N2CCN(C(=O)CNS(=O)(=O)c3ccc(Br)s3)CC2)cc1`, the survival was 32% (active).

Regarding `COc1ccc(-c2cn3c(n2)sc2cc(C(=O)NCC(C)c4ccccc4)ccc23)cc1` (stereo not drawn), the survival is 65% (inactive).

For the molecule `O=C(CSc1nc(=O)n(Cc2ccncc2)c2c1CCC2)Nc1ccc(F)cc1F`, the survival was 78% (inactive).

Turning to `Cc1cc(C)cc(NC(=O)Cn2c(=O)n(CC(=O)NCCc3ccccc3)c(=O)c3ccccc32)c1`, the survival was 62% (inactive).

As to `O=C(CSc1oc(-c2ccc(F)cc2)nc1S(=O)(=O)c1ccc(Br)cc1)NC1CCCCC1`, the survival is 64% (inactive).

With `Cc1cc(C)c(S(=O)(=O)n2cnc(C)c2)c(C)c1`, the survival was 95% (inactive).

For the molecule `COCCn1c(C)cc(O)c(C(c2ccccc2)N2CCN(c3ccccc3)CC2)c1=O` (stereo not drawn), the survival is 49% (inactive).

Consider `Cc1c(NS(=O)(=O)c2cccc(C(=O)O)c2)c(=O)n(-c2ccccc2)n1C`, for which the survival was 67% (inactive).

On to `COc1cccc(CNC(=O)CSc2nc(=O)[nH]c3c2CCC3)c1`, for which the survival is 80% (inactive).

As for `Cc1ccc2ncc3c(-c4ccc(F)cc4)nn(CC(=O)Nc4ccccc4C)c3c2c1`, the survival is 101% (inactive).

In the case of `COc1ccc(-c2nsc(NC(=O)c3oc4cc(C)c(C)cc4c3C)n2)cc1`, the survival was 67% (inactive).

For the molecule `CC1=C(C(=O)OC2CCCCCC2)C(c2c(Cl)cccc2Cl)CC(=O)N1` (stereo not drawn), the survival is 32% (active).

As to `Cc1cccc(Cn2c(CNC(=O)c3ccccc3)nc3ccccc32)c1`, the survival is 64% (inactive).

For `COc1ccc2oc(=O)c(-c3nnc(-c4ccccc4)o3)cc2c1`, the survival was 69% (inactive).

In the case of `N#Cc1cc(-c2ccc(Cl)cc2)no1`, the survival is 97% (inactive).

Turning to `COc1cc(Nc2nc(-c3ccc(OC)c(OC)c3)nc3ccccc23)cc(OC)c1`, the survival is -2% (active).

Consider `Cc1oc(-c2ccc(Cl)cc2)nc1Cn1c(=O)cc(C)c2c(C)nn(-c3cccc(F)c3)c21`, for which the survival was 82% (inactive).

`Cc1cc2oc(C(=O)Nc3c(C(=O)Nc4ccccc4)oc4ccccc34)cc(=O)c2cc1C`: the survival is 106% (inactive).

Consider `Cc1ccc2nc(-c3ccc(O)cc3)c(Nc3ccc(Cl)cc3)n2c1`, for which the survival was 59% (inactive).

Consider `CN(C)CCNC(=O)c1ccc(-n2c(-c3ccccc3)cc3c2CCCCC3)cc1`, for which the survival is 53% (inactive).

As for `COc1ccc(-c2nc3ccccc3n3c(-c4ccc(OC)cc4)c4c(=O)n(C)c(=O)n(C)c4c23)cc1`, the survival is 84% (inactive).

As for `CCN(C(=O)c1cn(-c2ccc(OC)cc2)c(=O)c2ccccc12)c1cccc(Cl)c1`, the survival is 103% (inactive).

For `CCCn1c2ccccc2c2cnn(CC(=O)Nc3ccc(C)cc3Br)c(=O)c21`, the survival is 94% (inactive).

For `CCOC(=O)Cn1cnc2onc(-c3ccc(F)cc3)c2c1=O`, the survival is 141% (inactive).

Take `Cc1ccccc1C(=O)Nc1c(C(=O)Nc2cccc(F)c2)oc2ccccc12`: the survival was 46% (active).

For `CCOc1ccc(NC(=O)N2CCC(CN3CCc4ccccc4C3)CC2)cc1`, the survival is -1% (active).

On to `CCN(CC)c1ccc(-c2nc(-c3ccco3)no2)cc1[N+](=O)[O-]`, for which the survival was 47% (inactive).

For `CCOc1ccc(NS(=O)(=O)c2ccc3[nH]cc(C(=O)NCCOC)c(=O)c3c2)cc1`, the survival was 72% (inactive).

Take `CCCN1CC=C2C(C#N)=C(N)C(C#N)(C#N)C(c3ccc(OCC(N)=O)cc3)C2C1` (stereo not drawn): the survival is 81% (inactive).

As to `CCOC(=O)c1cc2c(=O)n3ccccc3nc2n(Cc2ccco2)c1=NC(=O)c1ccccc1Br`, the survival was 71% (inactive).

Consider `O=C(NC1CC(=O)N(c2ccc(Cl)cc2)C1)c1cc2ccccc2o1` (stereo not drawn), for which the survival was 52% (active).

As for `COc1ccc(-c2coc3c2c(C)cc2oc(=O)cc(C)c23)cc1`, the survival was 82% (inactive).

For `CC(C)c1nn2c(=O)cc(COC(=O)c3ccccc3NC(=O)C3CCCCC3)nc2s1`, the survival is 90% (inactive).

Turning to `CCc1ccccc1NC(=O)CSc1nccn1C`, the survival was 89% (inactive).

As to `COc1ccc(NC(=O)CCCS(=O)(=O)c2nc(-c3ccccc3OC)cc(C(F)(F)F)n2)c(OC)c1`, the survival is 46% (active).

Consider `Cc1ccc(CN2C(=O)c3ccccc3Sc3ccc(C(=O)NC4CCCCC4)cc32)cc1`, for which the survival is 100% (inactive).

Regarding `Cc1ccc(S(=O)(=O)N2CCOCC2)cc1C(=O)Nc1ccccc1C(=O)O`, the survival is 83% (inactive).

With `Cc1nn(C)cc1CN(C)C(=O)c1cc(-c2ccccc2)nc2ccc(Br)cc12`, the survival is 67% (inactive).

Turning to `COc1cc(C)ccc1OCCCn1c(-c2ccc(Cl)cc2)nc2ccccc2c1=O`, the survival was 62% (inactive).

`O=c1c2sc3ccccc3c2n(Cc2cccc(Cl)c2)c(=O)n1Cc1ccccc1`: the survival was 66% (inactive).

In the case of `COc1ccccc1N1CCN(C(c2ccccc2)c2nnc(-c3ccccc3Cl)o2)CC1` (stereo not drawn), the survival was 32% (active).

`CCS(=O)(=O)c1ncc(Cl)c(C(=O)N2CCN(c3ccc(OC)cc3)CC2)n1`: the survival is 68% (inactive).

For `CCc1ccccc1NC(=O)Cn1nnc(C(=O)NCc2ccco2)c1N`, the survival was 93% (inactive).

Take `CCOC(=O)c1ccc(Nc2cc(-c3ccccc3)nc(C)n2)cc1`: the survival was 50% (inactive).

For `Cc1ccccc1NC(=O)CSc1nc(-c2cccs2)nc2cc(=O)[nH]n12`, the survival was 93% (inactive).

On to `Cc1ccc(C)c(N2CCN(C(=O)c3ccc4c(Cl)c5c(nc4c3)CCCC5)CC2)c1`, for which the survival was 98% (inactive).

Take `CCOc1ccc(C2c3c(-c4ccccc4O)n[nH]c3C(=O)N2Cc2cccnc2)cc1OC` (stereo not drawn): the survival was 90% (inactive).

Regarding `Cc1cc(C)cc(NC(=O)CN(C)S(=O)(=O)c2ccc3c(c2)CCC(=O)N3)c1`, the survival is 90% (inactive).

For `CC1CN(C(=O)N2CCC(C(=O)NCc3ccccc3F)CC2)c2cc(Cl)ccc2O1` (stereo not drawn), the survival is 60% (inactive).

Take `Cc1ccc(CNC(=O)C2CCN(C(=O)N3CC(C)Oc4ccc(Cl)cc43)CC2)cc1` (stereo not drawn): the survival is 57% (inactive).

As to `CCSC1=C(C#N)C2(CCCCC2)C(C#N)=C(N)N1`, the survival is 68% (inactive).

With `Cc1cc(Br)ccc1NC(=O)c1ccc(NS(=O)(=O)c2c(C)noc2C)cc1`, the survival is 59% (inactive).

On to `CCOc1ccc(C(=O)c2cn(Cc3cccc(OC)c3)c3cc4c(cc3c2=O)OCO4)cc1`, for which the survival is 72% (inactive).

With `CCC1Oc2ccc(C)cc2N(CC(=O)NCCc2ccccc2)C1=O` (stereo not drawn), the survival was 80% (inactive).

Turning to `COc1ccc(Nc2ncc(C(=O)N3CCN(c4ccc(OC)cc4)CC3)c3ccccc23)cc1`, the survival was 74% (inactive).

With `Nc1nnc(CCC(CCc2nnc(N)s2)(CCc2nnc(N)s2)C(=O)c2ccccc2)s1`, the survival is 92% (inactive).

As to `CCn1cc2nc(SCc3cc(C)ccc3C)n(CCc3ccccc3)c(=O)c2n1`, the survival is 67% (inactive).

On to `CCC(C)NC(=O)c1cn(CC)c2ccc(S(=O)(=O)N3CCc4ccccc4C3)cc2c1=O` (stereo not drawn), for which the survival was 35% (active).

Turning to `COc1ccc(Nc2nnc(-n3nc(C)cc3C)c3ccccc23)cc1`, the survival is 85% (inactive).

With `COc1ccccc1-c1noc(-c2ccc(N3CCN(C)CC3)c([N+](=O)[O-])c2)n1`, the survival is 113% (inactive).

Turning to `O=C(Nc1ccc(C(F)(F)F)cc1)C1CCC(CNS(=O)(=O)c2cccc3nsnc23)CC1` (stereo not drawn), the survival was 49% (inactive).

Turning to `CCCC(=O)N1CCCC(c2nc3c(nnn3Cc3ccccc3)c(=O)[nH]2)C1` (stereo not drawn), the survival was 102% (inactive).

For the molecule `CN(C)c1ccc(C(CNS(=O)(=O)c2ccccc2)N2CCc3ccccc32)cc1` (stereo not drawn), the survival is 99% (inactive).

For `O=C(CSc1nc2c(c(=O)[nH]1)CCCC2)Nc1ccc(Br)cc1`, the survival was 58% (inactive).

On to `Cc1ccc(C)c(CN2C(=O)C(O)(c3c[nH]c4ccccc34)c3ccccc32)c1` (stereo not drawn), for which the survival is 142% (inactive).

In the case of `CCn1c2c(c(=O)n3ncc(C(=O)Nc4ccc(C(=O)OC)cc4)c13)CN(Cc1ccc(OC)cc1)CC2`, the survival is 81% (inactive).

Turning to `Cc1c(C)n(Cc2ccccc2)c2ccc(C(=O)N3CCN(c4ccccc4F)CC3)cc12`, the survival is 80% (inactive).

In the case of `COC(=O)CSc1nc(-c2ccccc2)cc(C(F)(F)F)n1`, the survival was 88% (inactive).

Turning to `Cc1ccc2nc(NC(=O)c3ccc(S(=O)(=O)N4CCCc5ccccc54)cc3)sc2c1`, the survival was 144% (inactive).

As for `COc1ccc(-c2noc(CC(=O)N(C)c3cc(Cl)c(OC)cc3OC)n2)cc1`, the survival is 82% (inactive).

Consider `CC(=O)N1CCc2cc(Br)cc(S(=O)(=O)CCC(=O)NCCc3ccc(Cl)cc3)c21`, for which the survival is 44% (active).

Consider `CC(Nc1ccc(-c2nc(-c3ccncc3)no2)cc1[N+](=O)[O-])c1ccccc1` (stereo not drawn), for which the survival is 42% (active).

Take `O=C(NCc1ccc2c(c1)OCO2)c1ccc2c(c1)N(Cc1ccccc1)C(=O)c1ccccc1S2=O` (stereo not drawn): the survival was 83% (inactive).

Consider `Cc1c(F)cccc1NC(=O)C1CCCN1S(=O)(=O)c1ccc(F)cc1` (stereo not drawn), for which the survival is 72% (inactive).

With `Cc1cccc(C)c1NS(=O)(=O)c1ccc(NS(=O)(=O)c2ccc3c(c2)OCCO3)cc1`, the survival was 110% (inactive).

Consider `CCOC(=O)c1cc(OC(=O)c2ccc(Cl)cc2)n(-c2ccccc2)n1`, for which the survival was 85% (active).

In the case of `Cc1cccc(C)c1NS(=O)(=O)c1ccc2c(c1)[C@H]1C=CC[C@H]1[C@@H](c1ccc(Cl)cc1)N2`, the survival is 53% (inactive).

In the case of `CCCOc1ccc(C2C(=O)N(C3CCCCCC3)CC(=O)N2CCC)cc1OC` (stereo not drawn), the survival was -4% (active).

For `COc1ccc(CCNc2ncnc3onc(C)c23)c(OC)c1`, the survival was 100% (inactive).

Turning to `COc1ccc(CNC(=O)C(OC(=O)c2ccc(Cl)nc2)c2ccccn2)cc1` (stereo not drawn), the survival is 104% (inactive).

On to `Fc1ccc(CNc2nc3c(-c4ccc(F)cc4)nnn3c3ccccc23)cc1`, for which the survival is 105% (inactive).

With `CCCc1cc(=O)oc2cc(C)c3c(-c4cccc(OC)c4)coc3c12`, the survival was 67% (inactive).

`Cc1ccc(C(=O)O)cc1-n1c(C)ccc1-c1ccccc1`: the survival was 59% (inactive).

Turning to `Cc1cccn2c(=O)cc(CSc3nnc(NC(=O)COc4ccc(F)cc4)s3)nc12`, the survival was -2% (active).

Consider `Cc1ccc(-n2nc(C)c3c(C)cc(=O)n(CC(=O)Nc4cc(Cl)ccc4C)c32)cc1`, for which the survival is 125% (inactive).

Consider `Cc1ccc(C(=O)Nc2nc(-c3ccccc3)ns2)cc1`, for which the survival is 59% (inactive).
